Among the data in PubChem BioAssay (NCI) are growth values, retold here.

Test in all cases: NCI-60 one-dose screen, 48 h (100 = growth as untreated, 0 = no growth, -100 = all killed)
What all share (details): 10 µM unless noted

In assay [1] the test system is HCT-15 colon.
For assay [2], the system named is HT29 colon.
Assay [3] relates to SNB-75 CNS.
Assay [4] has as its system SNB-19 CNS.
In assay [5] the test system is U251 CNS.
Assay [6] relates to PC-3 prostate.
In assay [7] the test system is SK-MEL-5 melanoma.
The subject of assay [8] is UACC-62 melanoma.
Assay [9] relates to LOX IMVI melanoma.
The test system of assay [10] is SK-MEL-28 melanoma.

This is part of a sample that, as a whole, favours compounds with a hit. Of some 83,000 tested, about 20% had one in any assay.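 Plates (96-well) were seeded with cells, treated with compound at one concentration, and incubated for 48 hours before percent growth was determined.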 A number with no mark means an inactive call. Calls of active or inactive are those of the source. How the source made its calls: active means growth percent below 10; inactive means the rest.

For the compound `Cn1cc(-c2noc(C(=O)c3cn(C)c4ncccc34)n2)c2ccccc21`, the growth in assay [1] is 65.2%; in assay [2] it was 102%; in [3] it was 60.4%; in assay [4] it was 93.1%; in assay [5], 89.2%; in assay [6], 87%. Besides, the growth in [7] was 87.9%; in [8], 91.8%; in [9] it was 94.8%; in assay [10], 100%.
With `Cc1nc(Cl)c2c(n1)N(C)c1ccc(Cl)cc1C(C)C2` (stereo not given), the growth in assay [1] is 90.5%; in assay [2] it was 83.8%; in assay [3], 66.1%; in [4], 90.5%; in assay [5], 90.1%; in [6] it was 73.5%. The growth is 82.5% in assay [7], 65% in [8], 92.3% in assay [9] and 105% in assay [10].
For `Nc1cc(N)c(N=Nc2ccc(S(=O)(=O)O)cc2)cc1N=Nc1ccc(-c2ccc(N=Nc3ccc(O)c(C(=O)O)c3)cc2)cc1`, the growth is 103% in assay [1]; 103% in assay [2]; 98.9% in assay [3]; 95.6% in assay [4]; 101% in assay [5]; 98.2% in assay [6]. For the same compound, the growth was 101% in [7], 94.6% in assay [8], 100% in [9] and 106% in assay [10].
For the compound `NC(=O)c1cccc(-c2ccc(S(=O)(=O)Nc3ccc4c(c3)N(C(=O)C3CC3)CCC4)cc2)c1`, the growth in [1] was 91.9%; in assay [2] it was 13.6%; in assay [3], 11.9%; in assay [4] it was 48.3%; in [5] it was 31.3%; in assay [6], 40%. Also, the growth in assay [7] was 11.4%; in [8], 26.7%; in assay [9], 41.6%; in assay [10], 51.7%.
Consider `Cc1cccc(C[C@H](NC(=O)Nc2ccc(Cl)cc2F)C(=O)N[C@@H]2C(=O)N3C[C@H](O)C[C@H]3C(=O)N3CCN(C)C[C@H]3C(=O)N[C@@H](C)C(=O)N3C[C@H](C)C[C@H]3C(=O)O[C@H]2C)c1`, for which the growth in assay [1] was 105%; in assay [2], 36%; in assay [3], 18.8%; in [4], 22.5%; in assay [5] it was 23.5%; in [6], 19.6%. In addition, the growth in assay [7] was 40.7%; in assay [8] it was 28.3%; in [9], 40.9%; in assay [10], 42.4%.
For `CCN=Cc1c(O)c(O)c(C(C)C)c2cc(C)c(-c3c(C)cc4c(C(C)C)c(O)c(O)c(C=NCC)c4c3O)c(O)c12`, the growth was 23.2% in [1]; 25% in assay [2]; 57.7% in assay [3]; 27.3% in [4]; 25.8% in assay [5]; 29.4% in [6]. Besides, the growth was 95.4% in assay [7], 76.8% in assay [8], 39.1% in assay [9] and 74.9% in assay [10].
With `COc1ccc(OC)c(NC=O)c1`, the growth is 103% in [1]; 99.4% in assay [2]; 100% in assay [3]; 106% in [4]; 88.2% in assay [5]; 105% in assay [6]. Also, the growth in assay [7] was 110%; in assay [8], 99.7%; in assay [9] it was 100%; in assay [10] it was 115%.
Turning to `O=C(NCc1ccc(Cn2c(=O)sn(-c3ccccc3)c2=O)cc1)OCc1ccc2c(Br)cc(Br)c(O)c2n1`, the growth was -10.2% (active) in assay [1]; -66.6% (active) in assay [2]; -93.8% (active) in assay [3]; 19.2% in [4]; -83.6% (active) in assay [5]; -56.1% (active) in assay [6]. Moreover, the growth is -97.4% (active) in assay [7], -76.1% (active) in assay [8], -92.3% (active) in assay [9] and -69.9% (active) in [10].
In the case of `Cc1cc(C)c(S(=O)(=O)/N=c2/n(-c3ccccc3)nc3n2CCN3C2=NCCN2)c(C)c1`, the growth was 90.1% in assay [1]; 58% in assay [2]; 74.3% in [3]; 91.5% in [4]; 76.4% in assay [5]; 69.5% in assay [6]. The growth in assay [7] is 60.4%; in [8], 88.8%; in [9], 73.3%; in assay [10] it was 82.3%.
For `O=C1COCCN1c1ccc(Nc2nc(Cl)nc(N3CCOCC3)n2)cc1`, the growth is 91.8% in assay [1]; 89.4% in [2]; 89.7% in assay [3]; 95.9% in assay [4]; 101% in assay [5]; 96.8% in [6]. In addition, the growth in assay [7] was 100%; in assay [8] it was 96%; in [9], 93.8%; in [10], 101%.
As for `COc1cc(OC)c(/C=C/C(=O)c2c(N)cc(OC)cc2OC)c(OC)c1`, the growth was 21.2% in assay [1]; 3.5% (active) in assay [2]; 23.5% in assay [3]; 27.9% in assay [4]; 11.9% in assay [5]; 11.8% in assay [6]. The growth is 17% in assay [7], 9.68% (active) in assay [8], 23.2% in assay [9] and 61% in [10].
`C=C(C)[C@@H]1CC[C@]2(COCCCN)CC[C@]3(C)[C@H](CC[C@@H]4[C@@](C)(CCCNCCCN)[C@H](C(=C)C)CC[C@]43C)[C@@H]12`: the growth in assay [1] was -53.4% [100 µM] (active); in assay [2] it was -23.1% [100 µM] (active); in [3], -74.1% [100 µM] (active); in assay [4], -60.1% [100 µM] (active); in assay [5], -51.5% [100 µM] (active); in [6], -53.9% [100 µM] (active). In addition, the growth is -55.1% [100 µM] (active) in [7], -72.4% [100 µM] (active) in assay [8], -49.7% [100 µM] (active) in assay [9] and -63.3% [100 µM] (active) in [10].
As for `O=S(=O)(c1ccc(N/N=C\c2ccccc2Cl)cc1)c1ccc(N/N=C/c2ccccc2Cl)cc1`, the growth in assay [1] was 73.7%; in [2] it was 79.2%; in assay [3], 61.5%; in [4], 90.4%; in [5], 90.1%; in assay [6], 54.7%. Further, the growth in assay [7] is 97.1%; in assay [8], 73.2%; in assay [9], 95.1%; in assay [10], 94.2%.
For the compound `Cc1cc2c(C(C)C)c(O)c(O)c(C=NCc3ccoc3)c2c(O)c1-c1c(C)cc2c(C(C)C)c(O)c(O)c(C=NCc3ccco3)c2c1O`, the growth in assay [1] is 19.5%; in [2], 31.2%; in assay [3], 64.9%; in assay [4], 19.8%; in [5] it was 25.6%; in assay [6], 29.7%. In addition, the growth was 91.7% in assay [7], 67.9% in assay [8], 37% in [9] and 70.3% in assay [10].
`CC(=O)CC(=O)SC1=NCCS1`: the growth in assay [1] is 100%; in assay [2] it was 105%; in [3], 109%; in assay [4] it was 107%; in assay [5] it was 102%; in assay [6] it was 89.9%. For the same compound, the growth is 112% in assay [7], 115% in assay [8], 97.7% in assay [9] and 115% in [10].
Consider `CCCCCCSc1ncnc2nc[nH]c12`, for which the growth in assay [1] was 90.8%; in [2], 103%; in assay [3], 91.2%; in [4], 86.2%; in assay [5] it was 90.1%; in assay [6], 85.2%. Also, the growth was 94% in [7], 77% in assay [8], 80.1% in assay [9] and 101% in [10].
As to `CNC(=O)c1cc(Oc2cccc3nc(NC(=O)Nc4cc(C(F)(F)F)cc(C(F)(F)F)c4)ccc23)ccn1`, the growth in assay [1] is 71.1%; in assay [2] it was 16%; in assay [3], -23.7% (active); in assay [4] it was 38.8%; in [5] it was -34.9% (active); in assay [6] it was 52.8%. Besides, the growth is 59.9% in assay [7], 41.4% in assay [8], 12.7% in [9] and 33.2% in assay [10].
Consider `C=C(C)[C@@H]1CC[C@]2(C(=O)NCCNCCNC(=O)OC(C)(C)C)CC[C@]3(C)[C@H](CC[C@@H]4[C@@]5(C)CCC(=O)C(C)(C)[C@@H]5CC[C@]43C)[C@@H]12`, for which the growth was 50.4% [100 µM] in assay [1]; 23.7% [100 µM] in [2]; 23.9% [100 µM] in assay [3]; 47.8% [100 µM] in assay [4]; 27.9% [100 µM] in assay [5]; 19.1% [100 µM] in assay [6]. In addition, the growth in assay [7] was -8.44% [100 µM] (active); in assay [8], 48.2% [100 µM]; in assay [9], 39.6% [100 µM]; in assay [10] it was 56.3% [100 µM].
Regarding `CC(C)CCNCC(C)(C)O`, the growth in [1] was 99.1%; in assay [2], 103%; in assay [3], 90.3%; in assay [4], 109%; in [5], 104%; in [6] it was 98.6%. For the same compound, the growth in [7] was 113%; in assay [8], 111%; in [9], 101%; in assay [10], 122%.
`COc1cc2c(c(OC)c1OC)-c1cc(I)c(O)cc1[C@@H](NC(C)=O)CC2`: the growth in [1] was 4.21% (active); in [2], 10.8%; in assay [3] it was 28%; in [4] it was 14.1%; in assay [5], 7.36% (active); in [6], 28.8%. Moreover, the growth was -15.2% (active) in assay [7], 17.8% in assay [8], 24.4% in assay [9] and 76.7% in [10].
As to `Nc1nc(Nc2ccccc2)c2ncn(Cc3ccc4c(c3)OCO4)c2n1`, the growth in assay [1] is 23.1%; in assay [2], 20.6%; in [3] it was 29.4%; in assay [4], 54.4%; in assay [5] it was 49.5%; in assay [6], 58.4%. Moreover, the growth in [7] was 21.4%; in assay [8] it was 41.3%; in assay [9], 48%; in [10] it was 63.5%.
Take `CNc1cc(C(=O)O)nc(NC)n1`: the growth is 96.4% in [1]; 104% in assay [2]; 90.9% in assay [3]; 92.5% in [4]; 99.8% in [5]; 94.9% in assay [6]. Besides, the growth in [7] is 96.7%; in [8], 97.8%; in assay [9] it was 99.8%; in assay [10], 92.7%.
For the compound `N#CCCc1c[nH]c2ccccc12`, the growth in assay [1] was 104%; in assay [2] it was 91.1%; in assay [3], 76.4%; in assay [4], 105%; in [5], 91.3%; in [6], 78.6%. The growth was 92.1% in assay [7], 98.6% in assay [8], 90.5% in assay [9] and 106% in [10].
Consider `CC1(C)C(=NO)C(C)(C)C1=NO`, for which the growth in [1] is 102%; in assay [2] it was 105%; in assay [3] it was 96.5%; in [4], 107%; in assay [5], 113%; in assay [6], 90.7%. Besides, the growth in assay [7] is 103%; in assay [8], 109%; in [9] it was 108%; in assay [10], 113%.
On to `CN(C)c1ccc(-c2ccc(-c3ccc(C(=N)N)cc3)s2)cc1`, for which the growth in assay [1] is -74.6% (active); in [2], -65.6% (active); in assay [3], 97.6%; in assay [4] it was -70.2% (active); in assay [5], -86.8% (active); in assay [6], -91.6% (active). For the same compound, the growth in assay [7] was 74.3%; in [8], 37.1%; in assay [9], 12.7%; in assay [10] it was 94.1%.
